Drawing on PMC5700166, this text covers binding signal for 39 sequences.

The assay deals with GST-Hu-p50 (Homo sapiens, UniProt P19838 7-356). In words: protein-binding microarray (PBM); PBM: ~300 nM protein, 6 mM HEPES pH 7.8, 80 mM KCl, 0.5 mM EDTA, 0.5 mM EGTA, 6% glycerol, 35 ng/ul poly-dIdC, 1% milk, 1 h, room temperature; Ap Aiptasia and Nv Nematostella (sea anemones) / Co Capsaspora / Aq Amphimedon (sponge) / Dm Drosophila / Hu human; RHD is the Rel homology domain; high values mean tight binding. The conditions noted are these: dsDNA, one strand shown.
Sequence of GST-Hu-p50 (P19838 7-356): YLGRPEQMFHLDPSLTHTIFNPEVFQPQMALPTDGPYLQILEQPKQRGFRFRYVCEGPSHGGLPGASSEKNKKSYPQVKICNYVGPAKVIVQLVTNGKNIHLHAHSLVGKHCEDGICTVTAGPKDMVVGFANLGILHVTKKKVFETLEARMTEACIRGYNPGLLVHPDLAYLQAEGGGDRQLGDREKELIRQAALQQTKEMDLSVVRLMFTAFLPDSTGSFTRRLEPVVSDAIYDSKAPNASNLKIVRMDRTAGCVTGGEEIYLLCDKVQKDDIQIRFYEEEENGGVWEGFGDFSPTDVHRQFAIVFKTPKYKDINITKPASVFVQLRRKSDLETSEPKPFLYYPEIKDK
Consider “CCGATTAACATCACCATTATAGGTGATGTTAATCGGGTCTTGATTCGCTTGACGCTGCTG”, for which the binding signal was 1.68 z-score.
Sequence “CCGATTAACATCATGGGGTGTGCTGATGTTAATCGGGTCTTGATTCGCTTGACGCTGCTG” showed a binding signal of 1.49 z-score.
For the sequence “CCGATTAACATCAAGGTATTTCCTGATGTTAATCGGGTCTTGATTCGCTTGACGCTGCTG”, the binding signal was 1.29 z-score.
Take “CCGATTAACATCAACCAATTCCCTGATGTTAATCGGGTCTTGATTCGCTTGACGCTGCTG”: the binding signal is 2.54 z-score.
Turning to “CCGATTAACATCAGGGAAAAACCTGATGTTAATCGGGTCTTGATTCGCTTGACGCTGCTG”, the binding signal amounted to 4.95 z-score.
“CCGATTAACATCAGGGGTATACCTGATGTTAATCGGGTCTTGATTCGCTTGACGCTGCTG” displayed a binding signal of 1.99 z-score.
“CCGATTAACATCACTCTTTCCCCTGATGTTAATCGGGTCTTGATTCGCTTGACGCTGCTG” returned a binding signal of 4.08 z-score.
“CCGATTAACATCAAATTCTCCCCTGATGTTAATCGGGTCTTGATTCGCTTGACGCTGCTG” registered a binding signal of 5.07 z-score.
For “CCGATTAACATCAGGGAAACTACTGATGTTAATCGGGTCTTGATTCGCTTGACGCTGCTG”, the binding signal was 3.85 z-score.
The value for “CCGATTAACATCAGGGAGACCCCTGATGTTAATCGGGTCTTGATTCGCTTGACGCTGCTG” was 3.48 z-score; that for “CCGATTAACATCAATAAATTCCCTGATGTTAATCGGGTCTTGATTCGCTTGACGCTGCTG” was 5.11 z-score; that for “CCGATTAACATCAGTGATTAAGGTGATGTTAATCGGGTCTTGATTCGCTTGACGCTGCTG” was 1.25 z-score.
“CCGATTAACATCAACGGTGGAAATGATGTTAATCGGGTCTTGATTCGCTTGACGCTGCTG” gave a binding signal of 1.15 z-score.
“CCGATTAACATCAAGGGAAAATATGATGTTAATCGGGTCTTGATTCGCTTGACGCTGCTG” had a binding signal of 4.8 z-score.
The result for “CCGATTAACATCAGGGGAAGCACTGATGTTAATCGGGTCTTGATTCGCTTGACGCTGCTG” reads 5.16 z-score.
The sequence “CCGATTAACATCAAAAAACTACCTGATGTTAATCGGGTCTTGATTCGCTTGACGCTGCTG” gave a binding signal of 4.32 z-score.
As for “CCGATTAACATCAGGGAAAAAAATGATGTTAATCGGGTCTTGATTCGCTTGACGCTGCTG”, the binding signal was 4.58 z-score.
On to “CCGATTAACATCAGGGGAAGAAATGATGTTAATCGGGTCTTGATTCGCTTGACGCTGCTG”, for which the binding signal turned out to be 5.16 z-score.
As for “CCGATTAACATCACCATTTTCCCTGATGTTAATCGGGTCTTGATTCGCTTGACGCTGCTG”, the binding signal was determined as 3.64 z-score.
Turning to “CCGATTAACATCAAAAAATTCCTTGATGTTAATCGGGTCTTGATTCGCTTGACGCTGCTG”, the binding signal was 1.55 z-score.
The sequence “CCGATTAACATCAAAGGGAATTCTGATGTTAATCGGGTCTTGATTCGCTTGACGCTGCTG” gave a binding signal of 4.99 z-score.
“CCGATTAACATCAGGGGCCGTAATGATGTTAATCGGGTCTTGATTCGCTTGACGCTGCTG” registered a binding signal of 1.41 z-score.
The result for “CCGATTAACATCAAGGGCTTCCCTGATGTTAATCGGGTCTTGATTCGCTTGACGCTGCTG” reads 1.06 z-score; that for “CCGATTAACATCAAGGGAAAAATTGATGTTAATCGGGTCTTGATTCGCTTGACGCTGCTG”, 4.56 z-score.
As for “CCGATTAACATCACCCACCGATTTGATGTTAATCGGGTCTTGATTCGCTTGACGCTGCTG”, the binding signal worked out at 1.08 z-score.
In turn, “CCGATTAACATCAGGGGAAAGCATGATGTTAATCGGGTCTTGATTCGCTTGACGCTGCTG” came in with a binding signal of 4.81 z-score.
The sequence “CCGATTAACATCAACGGGTCCCTTGATGTTAATCGGGTCTTGATTCGCTTGACGCTGCTG” had a binding signal of 1.31 z-score.
The result for “CCGATTAACATCATTAGGGAAAATGATGTTAATCGGGTCTTGATTCGCTTGACGCTGCTG” reads 4.64 z-score.
The result for “CCGATTAACATCAGGGATTCCACTGATGTTAATCGGGTCTTGATTCGCTTGACGCTGCTG” reads 1.75 z-score.
Consider “CCGATTAACATCACAAAAAATTTTGATGTTAATCGGGTCTTGATTCGCTTGACGCTGCTG”, for which the binding signal is 1.65 z-score.
With “CCGATTAACATCACGATTTTCCCTGATGTTAATCGGGTCTTGATTCGCTTGACGCTGCTG”, the binding signal was 3.78 z-score.
Turning to “CCGATTAACATCAGGATTTTCCCTGATGTTAATCGGGTCTTGATTCGCTTGACGCTGCTG”, the binding signal came out at 5 z-score.
“CCGATTAACATCAATTTATCCCCTGATGTTAATCGGGTCTTGATTCGCTTGACGCTGCTG”: the binding signal was found to be 4.37 z-score.
The sequence “CCGATTAACATCAAGAAATTCCTTGATGTTAATCGGGTCTTGATTCGCTTGACGCTGCTG” had a binding signal of 1.18 z-score.
Turning to “CCGATTAACATCAATTTTTTCCCTGATGTTAATCGGGTCTTGATTCGCTTGACGCTGCTG”, the binding signal turned out to be 4.43 z-score.
The value for “CCGATTAACATCAGGGAACGCCCTGATGTTAATCGGGTCTTGATTCGCTTGACGCTGCTG” was 2.04 z-score; that for “CCGATTAACATCAGGCGTTTCCCTGATGTTAATCGGGTCTTGATTCGCTTGACGCTGCTG” was 1.83 z-score.
The sequence “CCGATTAACATCATTCCACCAGGTGATGTTAATCGGGTCTTGATTCGCTTGACGCTGCTG” came in with a binding signal of 1.04 z-score.
“CCGATTAACATCACCGTTTTCCCTGATGTTAATCGGGTCTTGATTCGCTTGACGCTGCTG” showed a binding signal of 3.18 z-score.
